The target in assay [1] is Calcium and integrin-binding protein 1 (Homo sapiens) (UniProt Q99828). Put plainly: Primary qHTS for Identification of Calcium Integrin Binding Protein 1 (CIB1) Competitor (AID 1508620).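 Also: GST tagged CIB1 binding a fluorescein labelled alphaIIb integrin peptide tracer; top concentration of the series differs between compounds; % is scaled to controls: 0 for no effect and ±100 for the full control effect.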 The procedure, abridged:
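Fluorescence polarization competition: GST-tagged CIB1 (1 uM final) preincubated with compound 15 min at room temperature, then FITC-labelled alphaIIb peptide (100 nM final) added. After 15 min at room temperature, polarization read at Ex 480/Em 540.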

A short description of assay [2]: Primary qHTS for small molecule stabilizers of the endoplasmic reticulum resident proteome: Secreted ER Calcium Modulated Protein (SERCaMP) assay (AID 1508630). Also: % is scaled to controls: 0 for no effect and ±100 for the full control effect. The procedure, abridged:
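The SH-SY5Y reporter protocol was run at 3 concentrations up to 38.3 uM (primary) or 11 concentrations (follow-up): 16 h compound, 100 nM thapsigargin for 4 h, then extracellular luciferase luminescence.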
(In general: qHTS replaces the single test concentration by a dilution series.)

Assay [3] can be described thus: A High-Content qHTS Against Drug Library for the Identification of Small Molecules that Inhibit DYT1 Early Onset Primary Dystonia-Associated Cell Pathology (AID 1645839; calls by dose curve; also: series mostly up to about 46 µM). The procedure, abridged:
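Cells were seeded and left for 24 h, then dosed with compound alongside tetracycline induction of mutant EGFP-TorsinA. They were incubated for 48 h, fixed in 4% paraformaldehyde, permeabilized and imaged for mislocalization (%pathology) and cell count.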

The target in assay [4] is Cytochrome P450 2D6 (Homo sapiens) (UniProt P10635). Put plainly: Cytochrome P450 family 2 subfamily D member 6 (CYP2D6) small molecule antagonists: luciferase biochemical (cell-free) qHTS assay (AID 1645840; active = well fitted curve in the direction sought with a large enough effect in the repeat runs; an effect the other way counts as inactive or inconclusive; also: nearly all actives have a fitted effect of over 55% in size; also: potency is read from the fitted curve at half-maximal effect). The procedure, abridged: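 P450-Glo CYP2D6 system: proluciferin substrate converted by enzyme to luciferin, read by luminescence proportional to activity. Enzyme-substrate mix with compound 10 min at room temperature, then NADPH regeneration 1 h before detection reagent.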

The nature of assay [5]: Confirmatory qHTS for small molecule stabilizers of the endoplasmic reticulum resident proteome: Secreted ER Calcium Modulated Protein (SERCaMP) assay (AID 1508628). Also: nearly all actives have a fitted effect of over 40% in size. Also: potency is read from the fitted curve at half-maximal effect. The procedure, abridged:
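GLuc-SERCaMP-expressing SH-SY5Y cells, pretreated 16 h with compound, are challenged with thapsigargin to empty ER calcium stores; after 4 h, coelenterazine is added directly to the medium and luminescence is imaged.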

Assay [6] can be described thus: Counterscreen qHTS for small molecule stabilizers of the endoplasmic reticulum resident proteome: GLuc-NoTag assay (AID 1508627). Also: potency is read from the fitted curve at half-maximal effect. The method in brief:
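Counterscreen line: SH-SY5Y-GLuc-NoTag. Seed, 5 h; compound, 19 h; thapsigargin 100 nM, 4 h; 37C/5% CO2. Readout: secreted GLuc luminescence, coelenterazine 0.07x final, no lysis.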
For orientation: A counterscreen serves to expose hits that act by an unwanted route or on another target.

A short description of assay [7]: Cell Viability qHTS for small molecule stabilizers of the endoplasmic reticulum resident proteome (AID 1508629).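 Also: human SH-SY5Y neuroblastoma cells carrying the GLuc-SERCaMP reporter; compound exposure about 46 h in total before the viability read; % is scaled to controls: 0 for no effect and ±100 for the full control effect.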 The following applies: cell viability counter-screen, 100 nM thapsigargin for final 4 h.
For assay [8], the target named is Cytochrome P450 2C9 (Homo sapiens) (UniProt P11712). Description: Cytochrome P450 family 2 subfamily C member 9 (CYP2C9) small molecule antagonists: luciferase biochemical (cell-free) qHTS assay (AID 1645842; active = well fitted curve in the direction sought with a large enough effect in the repeat runs; an effect the other way counts as inactive or inconclusive; also: nearly all actives have a fitted effect of over 55% in size; also: potency is read from the fitted curve at half-maximal effect). The procedure, abridged: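 P450-Glo CYP2C9 system: proluciferin substrate with enzyme in mix containing 0.4% BSA, 10 min at room temperature, then NADPH regeneration solution added and incubated 1 h at 37C. Detection reagent stopped reaction; luminescence read after 20 min as RLU.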

Assay [9] deals with Cytochrome P450 3A4 (Homo sapiens) (UniProt P08684). Put plainly: Cytochrome P450 family 3 subfamily A member 4 (CYP3A4) small molecule antagonists: luciferase qHTS assay (AID 1645841; active = well fitted curve in the direction sought with a large enough effect in the repeat runs; an effect the other way counts as inactive or inconclusive; also: nearly all actives have a fitted effect of over 45% in size; also: potency is read from the fitted curve at half-maximal effect). The method in brief: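 P450-Glo CYP3A4 enzyme with proluciferin substrate preincubated 10 min with compound at room temperature, then NADPH regeneration 1 h. Luciferin detection reagent added for 20 min; luminescence recorded. Ketoconazole positive control.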

Assay [10] has as its target Calcium and integrin-binding protein 1 (Homo sapiens) (UniProt Q99828). Put plainly: Validation qHTS for Identification of Calcium Integrin Binding protein 1 (CIB1) Competitor (AID 1508618). Also: % is scaled to controls: 0 for no effect and ±100 for the full control effect. The procedure, abridged:
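CIB1-GST (1 uM final) in 5 mM HEPES pH 7.4, 125 mM NaCl, 5 mM CaCl2, 0.01% Tween20 was preincubated 15 min at room temperature with compound (up to 114 uM), then FITC-alphaIIb peptide (100 nM) added for 15 min; fluorescence polarization read.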

“And” between values parts separate entries of the source, which are not always exact repeats. Equal entries are not always repeated. Records with an inconclusive call do not appear. Values without a mark were called inactive. The source made the active and inactive calls. Unless noted, calls follow the shape of the dose curve; as a rule, active = well fitted curve in the direction sought with a large enough effect; inconclusive = small, poorly fitted or top-dose-only effect, or another doubt; inactive = no such curve, though single readings can be large; an effect the other way counts as inactive or inconclusive.

Chain of Cytochrome P450 2C9 (Homo sapiens) (P11712 whole entry, looked up): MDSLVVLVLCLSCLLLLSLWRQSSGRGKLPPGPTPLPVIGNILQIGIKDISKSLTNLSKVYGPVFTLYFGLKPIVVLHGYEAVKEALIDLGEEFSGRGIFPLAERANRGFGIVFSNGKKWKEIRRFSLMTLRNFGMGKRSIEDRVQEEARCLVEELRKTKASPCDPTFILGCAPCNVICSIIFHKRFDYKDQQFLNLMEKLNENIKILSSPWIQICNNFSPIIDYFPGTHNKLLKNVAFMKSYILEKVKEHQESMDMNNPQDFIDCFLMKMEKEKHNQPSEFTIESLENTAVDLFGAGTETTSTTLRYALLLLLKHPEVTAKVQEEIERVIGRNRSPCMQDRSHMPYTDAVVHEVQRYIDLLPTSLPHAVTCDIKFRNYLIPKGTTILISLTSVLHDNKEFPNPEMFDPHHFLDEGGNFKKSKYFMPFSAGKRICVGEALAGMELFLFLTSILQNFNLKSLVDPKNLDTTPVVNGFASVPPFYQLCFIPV
Chain of Calcium and integrin-binding protein 1 (Homo sapiens) (Q99828 whole entry, looked up): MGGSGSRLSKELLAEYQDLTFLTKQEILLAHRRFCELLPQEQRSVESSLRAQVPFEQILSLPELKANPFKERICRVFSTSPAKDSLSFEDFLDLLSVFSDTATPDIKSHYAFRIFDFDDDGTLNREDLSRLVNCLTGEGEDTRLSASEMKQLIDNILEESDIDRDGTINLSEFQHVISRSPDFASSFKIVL
Chain of Cytochrome P450 2D6 (Homo sapiens) (P10635 whole entry, looked up): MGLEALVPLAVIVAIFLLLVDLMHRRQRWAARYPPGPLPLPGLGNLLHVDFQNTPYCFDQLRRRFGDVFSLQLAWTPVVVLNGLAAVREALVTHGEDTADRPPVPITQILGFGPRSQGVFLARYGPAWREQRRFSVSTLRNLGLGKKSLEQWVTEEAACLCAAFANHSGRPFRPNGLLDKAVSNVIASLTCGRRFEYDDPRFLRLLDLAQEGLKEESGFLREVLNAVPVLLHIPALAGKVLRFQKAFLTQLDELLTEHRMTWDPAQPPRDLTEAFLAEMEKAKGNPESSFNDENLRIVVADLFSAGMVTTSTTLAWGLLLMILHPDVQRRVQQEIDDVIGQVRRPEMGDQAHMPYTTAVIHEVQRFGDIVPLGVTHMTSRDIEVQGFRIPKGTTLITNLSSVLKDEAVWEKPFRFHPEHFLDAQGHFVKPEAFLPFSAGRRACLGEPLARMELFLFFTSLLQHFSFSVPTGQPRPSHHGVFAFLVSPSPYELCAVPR
Chain of Cytochrome P450 3A4 (Homo sapiens) (P08684 whole entry, looked up): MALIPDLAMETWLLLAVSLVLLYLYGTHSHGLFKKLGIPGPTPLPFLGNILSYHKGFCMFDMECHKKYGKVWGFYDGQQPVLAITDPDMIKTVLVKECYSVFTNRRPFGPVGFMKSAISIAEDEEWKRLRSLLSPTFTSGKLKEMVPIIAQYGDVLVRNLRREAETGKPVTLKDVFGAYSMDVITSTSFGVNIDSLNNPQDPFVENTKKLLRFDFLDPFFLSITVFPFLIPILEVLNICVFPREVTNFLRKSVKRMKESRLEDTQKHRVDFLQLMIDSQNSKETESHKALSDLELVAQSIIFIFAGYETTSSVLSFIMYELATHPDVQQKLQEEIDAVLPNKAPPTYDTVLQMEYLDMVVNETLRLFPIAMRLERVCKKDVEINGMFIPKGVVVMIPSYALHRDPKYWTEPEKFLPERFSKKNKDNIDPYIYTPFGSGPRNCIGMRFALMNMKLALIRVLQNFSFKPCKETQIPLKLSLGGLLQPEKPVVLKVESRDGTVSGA

In the case of `Cc1cc(CC(=O)O)c(C)n1-c1ccc(Cl)cc1`, the Potency result in assay [1], in assay [2], in assay [3] and in assay [4] was “inactive” in each case.

On to `CN1CCC[C@@H]1CCO[C@](C)(c1ccccc1)c1ccc(Cl)cc1`, for which, in [1], the Potency entry was “inactive”. Also, in assay [5], the Potency was 15.8 µM (active).

On to `NC(=O)n1c(O)c(C(=O)c2cccs2)c2cc(Cl)ccc21`, for which the Potency result in assay [1] and in assay [2] was “inactive” each time.

Consider `CN(Cc1ccc(C(C)(C)C)cc1)Cc1cccc2ccccc12`, for which the Potency result in assay [1], in [2] and in assay [3] was “inactive” in each case. Further, in assay [4], the Potency was 0.123 µM (active).

As for `CC[C@H](c1ccc(O)cc1)[C@@H](CC)c1ccc(O)cc1`, the Potency result in assay [1] and in assay [2] was “inactive” in each case.

Take `C=C[C@@]1(C)CC(=O)[C@]2(O)[C@@]3(C)[C@@H](O)CCC(C)(C)[C@@H]3[C@H](O)[C@H](OC(C)=O)[C@@]2(C)O1`: the Potency entry in assay [1], in [2], in assay [3] and in assay [4] was “inactive” in each case.

As to `CC(C)(Cc1c[nH]c2ccccc12)NCC(O)COc1ccccc1C#N` (stereo not given), the Potency result in assay [1], in assay [6], in [2] and in assay [8] was “inactive” throughout. In addition, the max response in [7] is -6.12%.

`CC(CNC1CCCCC1)OC(=O)c1ccccc1` (stereo not given): the Potency result in assay [1], in [2] and in assay [3] was “inactive” throughout.

Turning to `Cc1cn([C@H]2C[C@H](F)[C@@H](CO)O2)c(=O)[nH]c1=O`, the Potency result in assay [1], in assay [2], in assay [3], in assay [4], in assay [9] and in [8] was “inactive” in each case.

Take `C=CCN1CCc2nc(N)sc2CC1`: the Potency result in assay [1], in [6], in [5], in [2], in assay [3] and in assay [4] was “inactive” throughout. In addition, the Potency result in assay [8] was “inactive”. The max response in assay [7] is -7.52%.

Turning to `O=C1C(=O)c2ccccc2C(O)=C1C1CCC(c2ccc(Cl)cc2)CC1` (stereo not given), the Potency entry in [1], in assay [2], in assay [3], in [4], in assay [9] and in assay [8] was “inactive” throughout.

On to `COc1ccc(C(Cl)=C(c2ccc(OC)cc2)c2ccc(OC)cc2)cc1`, for which the Potency result in [1], in assay [2], in assay [3] and in assay [4] was “inactive” in each case.

As to `CN1CCN(C2=Nc3cc(F)ccc3Cc3ccccc32)CC1`, the Potency entry in assay [1], in assay [3] and in assay [8] was “inactive” throughout. The Potency is 28.2 µM (active) in assay [6], 39.8 µM (active) in [5] and 5.49 µM (active) in assay [4].

Take `CC(=O)NC(=O)c1ccccc1O`: the Potency entry in assay [1], in [2], in [3], in [4] and in assay [8] was “inactive” throughout.

For the compound `O=C(Nc1cccc(C2=NCCN2)c1)Nc1cccc(C2=NCCN2)c1`, the Potency result in assay [1], in [2], in assay [3], in assay [4] and in [8] was “inactive” in each case.

As to `NC(=O)C1(N2CCCCC2)CCN(CCCC(=O)c2ccc(F)cc2)CC1`, the Potency entry in [1], in assay [2], in assay [3], in assay [9] and in assay [8] was “inactive” throughout. In assay [4], the Potency is 4.36 µM (active).

For `NC(N)=NCc1cccc(I)c1`, the result in [10] was inactive. Besides, in assay [2], the Potency entry is “inactive”.

For `NS(=O)(=O)Cc1noc2ccccc12`, the Potency entry in assay [1], in assay [2], in [3], in assay [4], in assay [9] and in [8] was “inactive” throughout.

As to `COC(=O)C(c1ccccc1Cl)N1CCc2sccc2C1` (stereo not given), the Potency entry in [1], in [2] and in [3] was “inactive” each time. In addition, the Potency in [4] is 17.4 µM (active).

Regarding `CN(CCCN1c2ccccc2CCc2ccccc21)CC(=O)c1ccc(Cl)cc1`, the Potency entry in assay [1] and in [6] was “inactive” each time. Also, the Potency is 31.6 µM (active) and 39.8 µM (active) in assay [5]; 6.09 µM (active) in assay [4]; 12.1 µM (active) in assay [8]. Moreover, the max response in [7] was 24.4%.

Turning to `O=[N+]([O-])c1cccc(S(=O)(=O)NCCNS(=O)(=O)c2cccc([N+](=O)[O-])c2)c1`, the Potency entry in [1], in [2], in assay [3] and in assay [4] was “inactive” each time.

With `O=C1C(CCS(=O)c2ccccc2)C(=O)N(c2ccccc2)N1c1ccccc1` (stereo not given), the Potency result in assay [1], in assay [2], in assay [3] and in assay [4] was “inactive” throughout. For the same compound, in assay [8], the Potency was 3.09 µM (active).

In the case of `CCOc1cc(OCC)c(C(=O)CCC(=O)O)cc1OCC`, the Potency result in assay [1], in assay [6], in [5], in assay [3], in assay [4] and in assay [8] was “inactive” in each case. The max response in [7] was 24.8%.

Consider `O=C1OC2(c3ccccc31)c1cc(Br)c(O)c(Br)c1Oc1c2cc(Br)c(O)c1Br`, for which the Potency entry in [1] and in assay [6] was “inactive” throughout. For the same compound, the Potency in assay [9] was 17.4 µM (active); in assay [8], 12.3 µM (active).

For `CN=C(N)NCCC[C@H](N)C(=O)O`, in assay [10], the result was inactive. Besides, in [2], the Potency entry was “inactive”.

For the compound `COc1ccc(C(=O)c2ccccc2)c(O)c1`, the Potency result in assay [1], in [2], in assay [3] and in assay [4] was “inactive” in each case.

Regarding `O[C@@H](c1cc(C(F)(F)F)nc2c(C(F)(F)F)cccc12)[C@H]1CCCCN1`, the Potency entry in assay [1] and in [2] was “inactive” in each case.

With `Cc1ccccc1OCC(O)CO` (stereo not given), the Potency result in assay [1], in assay [2] and in assay [3] was “inactive” each time.

With `CCOC(=O)[C@H](CCc1ccccc1)N[C@@H](C)C(=O)N1[C@H](C(=O)O)C[C@H]2CCCC[C@@H]21`, in assay [10], the outcome was inactive. In [2], the Potency result is “inactive”.

`CC(C)(C)NC[C@H](O)COc1nsnc1N1CCOCC1`: in assay [10], the outcome was inactive. Also, the Potency result in assay [1], in assay [2], in [3] and in [8] was “inactive” throughout.

For the compound `COc1cc(O)c(C(=O)c2ccccc2)cc1S(=O)(=O)O`, the Potency result in assay [1], in [2], in [3], in assay [4] and in assay [8] was “inactive” each time.

`O=S(c1cc(Cl)cc(Cl)c1O)c1cc(Cl)cc(Cl)c1O`: the Potency result in assay [1] and in assay [2] was “inactive” each time.

Values taken from PubChem BioAssay (NCATS).
